# According to PMC7862700, “An all-to-all approach to the identification of sequence-specific readers for epigenetic DNA modifications on cytosine”:
# Key:
# Assay in all cases: DAPPL (digital affinity profiling via proximity ligation, sequencing); 10 mM Tris-HCl pH 7.5, 50 mM NaCl, 1 mM DTT, 4% glycerol, room temperature, 30 min; GST-TFs on glutathione beads, 16-mer random dsDNA library, 0.1% formaldehyde crosslink after washing; high values mean tight binding
# FLI1 = target: T1, FLI1 (Homo sapiens, UniProt Q01543 1-452); details: protein: recombinant; tags: N-terminal GST; dsDNA, one strand shown
# T1 sequence: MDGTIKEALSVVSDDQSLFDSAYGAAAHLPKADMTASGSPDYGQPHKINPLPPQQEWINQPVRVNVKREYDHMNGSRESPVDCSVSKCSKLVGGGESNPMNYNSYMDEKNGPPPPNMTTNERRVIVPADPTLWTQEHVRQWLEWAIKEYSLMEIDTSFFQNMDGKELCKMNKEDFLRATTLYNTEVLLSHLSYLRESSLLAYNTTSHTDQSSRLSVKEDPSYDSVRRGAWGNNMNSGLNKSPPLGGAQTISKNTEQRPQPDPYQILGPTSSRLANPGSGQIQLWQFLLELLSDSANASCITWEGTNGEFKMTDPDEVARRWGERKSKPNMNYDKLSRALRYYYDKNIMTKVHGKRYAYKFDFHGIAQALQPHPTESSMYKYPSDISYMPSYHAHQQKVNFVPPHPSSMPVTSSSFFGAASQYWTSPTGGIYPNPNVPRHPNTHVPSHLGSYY
# Outline: (§1)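 A tag-only sample was pooled with DNA-barcoded human transcription factors that had been expressed in yeast as GST fusions and captured on glutathione beads. The pools were incubated for 30 min at room temperature with 200 nmole of a random double-stranded 16-mer DNA library in Tris/NaCl/DTT/glycerol buffer, then washed, crosslinked with 0.1% formaldehyde, proximity-ligated (BsaI/T4 ligase, 1 h, 37 °C), PCR-amplified and sequenced on an Illumina NextSeq500. Binding signal is each hexamer's read frequency for a factor divided by its frequency for the tag-only sample.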
# ELK1 = target: T2, ELK1 (Homo sapiens, UniProt P19419 1-428); details: protein: recombinant; tags: N-terminal GST; dsDNA, one strand shown
# T2 sequence: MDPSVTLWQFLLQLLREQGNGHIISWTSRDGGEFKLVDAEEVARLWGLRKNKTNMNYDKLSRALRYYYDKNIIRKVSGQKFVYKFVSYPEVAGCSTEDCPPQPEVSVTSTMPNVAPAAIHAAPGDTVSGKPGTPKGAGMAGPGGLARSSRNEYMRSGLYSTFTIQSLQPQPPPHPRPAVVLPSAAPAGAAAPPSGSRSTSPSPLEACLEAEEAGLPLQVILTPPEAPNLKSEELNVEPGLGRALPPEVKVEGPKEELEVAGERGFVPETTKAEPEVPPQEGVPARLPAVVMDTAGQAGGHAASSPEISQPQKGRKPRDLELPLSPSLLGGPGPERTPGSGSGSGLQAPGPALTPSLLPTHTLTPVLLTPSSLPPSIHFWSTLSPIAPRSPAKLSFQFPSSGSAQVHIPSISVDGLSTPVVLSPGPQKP
# Outline: as §1
# GABPA = target: T3, GABPA (Homo sapiens, UniProt Q06546 1-454); details: protein: recombinant; tags: N-terminal GST; dsDNA, one strand shown
# T3 sequence: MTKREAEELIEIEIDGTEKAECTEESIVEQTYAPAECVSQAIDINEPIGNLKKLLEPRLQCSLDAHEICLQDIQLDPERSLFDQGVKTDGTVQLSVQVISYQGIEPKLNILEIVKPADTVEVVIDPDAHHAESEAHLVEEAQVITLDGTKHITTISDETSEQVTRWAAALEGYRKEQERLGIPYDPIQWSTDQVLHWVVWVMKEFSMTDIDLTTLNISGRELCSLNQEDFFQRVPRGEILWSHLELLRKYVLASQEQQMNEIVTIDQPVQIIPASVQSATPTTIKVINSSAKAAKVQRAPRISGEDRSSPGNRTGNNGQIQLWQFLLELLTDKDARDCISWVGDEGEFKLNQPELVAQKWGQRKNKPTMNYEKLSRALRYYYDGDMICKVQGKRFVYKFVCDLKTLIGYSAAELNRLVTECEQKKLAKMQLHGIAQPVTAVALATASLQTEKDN
# Outline: as §1
# ERG = target: T4, ERG (Homo sapiens, UniProt P11308 1-479); details: protein: recombinant; tags: N-terminal GST; dsDNA, one strand shown
# T4 sequence: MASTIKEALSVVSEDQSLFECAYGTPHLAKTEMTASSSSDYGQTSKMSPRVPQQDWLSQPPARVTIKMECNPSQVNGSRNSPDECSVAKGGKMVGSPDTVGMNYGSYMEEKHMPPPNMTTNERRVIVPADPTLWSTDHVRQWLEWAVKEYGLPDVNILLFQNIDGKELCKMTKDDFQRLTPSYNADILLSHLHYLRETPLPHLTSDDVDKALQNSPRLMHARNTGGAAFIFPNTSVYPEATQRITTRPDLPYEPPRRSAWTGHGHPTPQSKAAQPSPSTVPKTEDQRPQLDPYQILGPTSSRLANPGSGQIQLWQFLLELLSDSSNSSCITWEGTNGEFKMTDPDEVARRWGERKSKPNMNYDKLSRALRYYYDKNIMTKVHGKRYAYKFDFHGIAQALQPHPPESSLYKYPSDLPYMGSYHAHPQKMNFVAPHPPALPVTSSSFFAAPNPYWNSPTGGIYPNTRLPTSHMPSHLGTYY
# Outline: as §1
# ELF1 = ELF1 (Homo sapiens, UniProt P32519 1-619); details: protein: recombinant; tags: N-terminal GST; dsDNA, one strand shown
# Outline: as §1
# EHF = target: T5, EHF (Homo sapiens, UniProt Q9NZC4 1-300); details: protein: recombinant; tags: N-terminal GST; dsDNA, one strand shown
# T5 sequence: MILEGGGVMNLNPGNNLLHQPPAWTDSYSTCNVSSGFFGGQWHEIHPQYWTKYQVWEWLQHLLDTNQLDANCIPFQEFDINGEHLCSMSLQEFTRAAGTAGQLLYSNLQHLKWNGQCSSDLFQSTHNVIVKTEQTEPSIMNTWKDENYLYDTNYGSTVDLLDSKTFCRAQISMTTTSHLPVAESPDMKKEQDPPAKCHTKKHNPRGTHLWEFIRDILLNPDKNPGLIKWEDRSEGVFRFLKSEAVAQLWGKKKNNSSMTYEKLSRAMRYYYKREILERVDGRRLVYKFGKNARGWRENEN
# Outline: as §1
# SPI1 = SPI1 (Homo sapiens, UniProt P17947 1-270); details: protein: recombinant; tags: N-terminal GST; dsDNA, one strand shown
# Outline: as §1
# SPIB = SPIB (Homo sapiens, UniProt Q01892 1-262); details: protein: recombinant; tags: N-terminal GST; dsDNA, one strand shown
# Outline: as §1
# ELK3 = target: T6, ELK3 (Homo sapiens, UniProt P41970 1-407); details: protein: recombinant; tags: N-terminal GST; dsDNA, one strand shown
# T6 sequence: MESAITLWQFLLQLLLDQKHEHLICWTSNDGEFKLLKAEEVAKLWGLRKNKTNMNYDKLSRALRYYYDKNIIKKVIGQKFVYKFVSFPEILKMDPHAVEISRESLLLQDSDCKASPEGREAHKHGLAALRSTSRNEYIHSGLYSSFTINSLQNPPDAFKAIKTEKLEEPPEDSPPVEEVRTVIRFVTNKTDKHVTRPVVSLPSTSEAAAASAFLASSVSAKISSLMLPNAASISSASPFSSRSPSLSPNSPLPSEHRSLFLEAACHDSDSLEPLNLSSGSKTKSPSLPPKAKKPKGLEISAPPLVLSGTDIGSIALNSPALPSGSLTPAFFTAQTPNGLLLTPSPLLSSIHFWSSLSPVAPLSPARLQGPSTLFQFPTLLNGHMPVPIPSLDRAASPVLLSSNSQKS
# Outline: as §1
# FEV = target: T7, FEV (Homo sapiens, UniProt Q99581 1-238); details: protein: recombinant; tags: N-terminal GST; dsDNA, one strand shown
# T7 sequence: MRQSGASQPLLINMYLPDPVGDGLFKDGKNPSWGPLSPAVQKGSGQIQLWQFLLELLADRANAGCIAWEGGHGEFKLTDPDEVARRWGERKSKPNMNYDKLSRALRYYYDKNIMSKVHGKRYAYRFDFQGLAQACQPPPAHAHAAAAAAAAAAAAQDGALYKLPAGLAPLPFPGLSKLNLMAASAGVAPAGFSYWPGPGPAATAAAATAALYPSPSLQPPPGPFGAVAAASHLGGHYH
# Outline: as §1
# ETV5 = ETV5 (Homo sapiens, UniProt P41161 1-510); details: protein: recombinant; tags: N-terminal GST; dsDNA, one strand shown
# Outline: as §1
# HSF1 = HSF1 (Homo sapiens, UniProt Q00613 1-529); details: protein: recombinant; tags: N-terminal GST; chain copies: 3; dsDNA, one strand shown
# Outline: as §1
# SPIC = target: T8, SPIC (Homo sapiens, UniProt Q8N5J4 1-248); details: protein: recombinant; tags: N-terminal GST; dsDNA, one strand shown
# T8 sequence: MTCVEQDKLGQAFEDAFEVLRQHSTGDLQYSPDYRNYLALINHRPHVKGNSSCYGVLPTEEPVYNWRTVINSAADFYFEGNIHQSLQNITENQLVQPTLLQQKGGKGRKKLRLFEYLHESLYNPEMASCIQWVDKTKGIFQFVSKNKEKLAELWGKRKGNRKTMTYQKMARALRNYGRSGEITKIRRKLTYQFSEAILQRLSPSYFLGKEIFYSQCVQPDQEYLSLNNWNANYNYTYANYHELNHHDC
# Outline: as §1
# ELF4 = ELF4 (Homo sapiens, UniProt Q99607 1-663); details: protein: recombinant; tags: N-terminal GST; dsDNA, one strand shown
# Outline: as §1
# ELK4 = target: T9, ELK4 (Homo sapiens, UniProt P28324-2 1-405); details: protein: recombinant; tags: N-terminal GST; dsDNA, one strand shown
# T9 sequence: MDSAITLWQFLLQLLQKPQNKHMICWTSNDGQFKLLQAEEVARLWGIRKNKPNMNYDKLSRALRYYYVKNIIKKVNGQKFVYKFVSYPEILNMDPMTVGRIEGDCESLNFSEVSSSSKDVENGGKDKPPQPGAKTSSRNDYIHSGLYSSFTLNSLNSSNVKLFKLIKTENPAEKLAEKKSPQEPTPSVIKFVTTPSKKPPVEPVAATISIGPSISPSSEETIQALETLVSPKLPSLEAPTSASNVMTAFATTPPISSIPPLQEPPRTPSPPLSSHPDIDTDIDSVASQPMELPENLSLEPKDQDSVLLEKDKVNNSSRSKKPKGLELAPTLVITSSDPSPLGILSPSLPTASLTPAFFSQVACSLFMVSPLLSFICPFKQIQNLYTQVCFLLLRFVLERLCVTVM
# Outline: as §1
# ETV2 = target: T10, ETV2 (Homo sapiens, UniProt O00321 1-342); details: protein: recombinant; tags: N-terminal GST; dsDNA, one strand shown
# T10 sequence: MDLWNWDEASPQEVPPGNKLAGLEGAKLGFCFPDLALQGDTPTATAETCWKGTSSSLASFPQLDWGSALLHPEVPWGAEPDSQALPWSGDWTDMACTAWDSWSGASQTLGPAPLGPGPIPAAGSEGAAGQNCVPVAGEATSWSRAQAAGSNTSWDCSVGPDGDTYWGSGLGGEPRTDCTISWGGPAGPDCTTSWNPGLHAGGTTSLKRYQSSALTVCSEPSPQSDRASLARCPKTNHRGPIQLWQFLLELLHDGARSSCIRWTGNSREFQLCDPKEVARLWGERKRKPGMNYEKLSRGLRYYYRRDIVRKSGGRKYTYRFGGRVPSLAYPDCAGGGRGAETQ
# Outline: as §1
# ELF3 = target: T11, ELF3 (Homo sapiens, UniProt P78545 1-371); details: protein: recombinant; tags: N-terminal GST; dsDNA, one strand shown
# T11 sequence: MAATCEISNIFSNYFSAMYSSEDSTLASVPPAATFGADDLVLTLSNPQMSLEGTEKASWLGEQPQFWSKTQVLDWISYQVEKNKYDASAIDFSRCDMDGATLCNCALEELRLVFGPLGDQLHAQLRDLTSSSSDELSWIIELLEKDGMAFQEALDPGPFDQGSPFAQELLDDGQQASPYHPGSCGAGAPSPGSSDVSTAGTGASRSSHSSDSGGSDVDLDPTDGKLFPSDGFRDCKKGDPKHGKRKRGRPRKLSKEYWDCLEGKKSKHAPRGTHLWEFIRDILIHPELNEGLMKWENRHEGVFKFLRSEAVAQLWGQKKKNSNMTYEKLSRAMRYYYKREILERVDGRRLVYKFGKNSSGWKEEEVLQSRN
# Outline: as §1
# CRX = CRX (Homo sapiens, UniProt O43186 1-299); details: protein: recombinant; tags: N-terminal GST; dsDNA, one strand shown
# Outline: as §1
# ETV1 = ETV1 (Homo sapiens, UniProt P50549 1-477); details: protein: recombinant; tags: N-terminal GST; dsDNA, one strand shown
# Outline: as §1
# Sequence of SPIB (Q01892 whole entry): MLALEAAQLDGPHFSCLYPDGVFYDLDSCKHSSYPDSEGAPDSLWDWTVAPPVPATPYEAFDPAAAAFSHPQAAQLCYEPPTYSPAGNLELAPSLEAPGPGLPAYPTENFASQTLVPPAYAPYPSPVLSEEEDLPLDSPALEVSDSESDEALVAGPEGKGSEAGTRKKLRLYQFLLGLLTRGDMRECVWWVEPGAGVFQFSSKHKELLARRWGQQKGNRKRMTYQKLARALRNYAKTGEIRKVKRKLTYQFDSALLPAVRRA
# Sequence of ELF1 (P32519 whole entry): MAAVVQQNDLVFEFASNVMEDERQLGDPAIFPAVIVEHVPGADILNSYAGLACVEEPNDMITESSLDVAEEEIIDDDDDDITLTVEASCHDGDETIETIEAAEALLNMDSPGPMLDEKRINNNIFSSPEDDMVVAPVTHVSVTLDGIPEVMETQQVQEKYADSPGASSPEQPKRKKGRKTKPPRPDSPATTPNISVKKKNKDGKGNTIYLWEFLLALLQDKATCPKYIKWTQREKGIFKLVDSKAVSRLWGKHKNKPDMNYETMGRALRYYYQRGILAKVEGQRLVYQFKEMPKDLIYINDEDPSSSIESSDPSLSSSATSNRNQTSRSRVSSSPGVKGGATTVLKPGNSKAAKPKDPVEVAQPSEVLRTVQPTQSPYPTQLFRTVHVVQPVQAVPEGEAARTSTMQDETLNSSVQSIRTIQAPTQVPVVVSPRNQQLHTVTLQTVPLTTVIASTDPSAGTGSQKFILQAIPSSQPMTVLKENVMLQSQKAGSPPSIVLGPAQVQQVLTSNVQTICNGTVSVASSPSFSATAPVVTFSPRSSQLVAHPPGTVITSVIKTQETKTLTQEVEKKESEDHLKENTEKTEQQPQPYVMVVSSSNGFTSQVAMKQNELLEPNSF
# Sequence of ELF4 (Q99607 whole entry): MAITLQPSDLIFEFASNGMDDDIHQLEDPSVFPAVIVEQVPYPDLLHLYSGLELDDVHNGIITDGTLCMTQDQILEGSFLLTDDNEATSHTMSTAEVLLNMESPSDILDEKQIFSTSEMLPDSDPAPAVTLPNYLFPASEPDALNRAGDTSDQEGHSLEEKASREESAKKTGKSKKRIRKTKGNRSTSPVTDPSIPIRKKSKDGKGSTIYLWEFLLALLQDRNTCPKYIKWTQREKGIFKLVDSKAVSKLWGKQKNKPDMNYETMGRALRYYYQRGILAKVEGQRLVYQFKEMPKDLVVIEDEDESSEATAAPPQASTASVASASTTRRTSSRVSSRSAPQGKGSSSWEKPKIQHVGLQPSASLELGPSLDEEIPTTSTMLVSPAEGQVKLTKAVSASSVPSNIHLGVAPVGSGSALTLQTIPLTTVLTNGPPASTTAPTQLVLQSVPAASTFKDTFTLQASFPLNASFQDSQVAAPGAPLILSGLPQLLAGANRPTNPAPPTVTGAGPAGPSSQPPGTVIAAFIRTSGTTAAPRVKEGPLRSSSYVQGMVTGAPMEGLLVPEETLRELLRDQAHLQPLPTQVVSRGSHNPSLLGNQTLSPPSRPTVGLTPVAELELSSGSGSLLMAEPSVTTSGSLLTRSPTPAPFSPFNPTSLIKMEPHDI
# Sequence of ETV5 (P41161 whole entry): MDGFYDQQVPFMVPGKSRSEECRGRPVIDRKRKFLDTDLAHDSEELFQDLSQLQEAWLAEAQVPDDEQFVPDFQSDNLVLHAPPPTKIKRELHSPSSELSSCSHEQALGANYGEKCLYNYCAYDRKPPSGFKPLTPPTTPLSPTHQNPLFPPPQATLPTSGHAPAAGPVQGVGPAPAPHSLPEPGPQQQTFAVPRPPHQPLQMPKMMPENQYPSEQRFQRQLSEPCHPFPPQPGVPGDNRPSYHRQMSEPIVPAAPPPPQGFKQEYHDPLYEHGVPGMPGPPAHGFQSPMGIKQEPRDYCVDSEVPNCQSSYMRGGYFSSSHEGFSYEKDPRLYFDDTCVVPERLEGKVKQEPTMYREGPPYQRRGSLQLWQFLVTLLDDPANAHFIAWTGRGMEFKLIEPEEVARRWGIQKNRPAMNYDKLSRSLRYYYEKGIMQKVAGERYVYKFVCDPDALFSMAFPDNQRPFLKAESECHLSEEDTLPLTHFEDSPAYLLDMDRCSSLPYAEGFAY
# Sequence of ETV1 (P50549 whole entry): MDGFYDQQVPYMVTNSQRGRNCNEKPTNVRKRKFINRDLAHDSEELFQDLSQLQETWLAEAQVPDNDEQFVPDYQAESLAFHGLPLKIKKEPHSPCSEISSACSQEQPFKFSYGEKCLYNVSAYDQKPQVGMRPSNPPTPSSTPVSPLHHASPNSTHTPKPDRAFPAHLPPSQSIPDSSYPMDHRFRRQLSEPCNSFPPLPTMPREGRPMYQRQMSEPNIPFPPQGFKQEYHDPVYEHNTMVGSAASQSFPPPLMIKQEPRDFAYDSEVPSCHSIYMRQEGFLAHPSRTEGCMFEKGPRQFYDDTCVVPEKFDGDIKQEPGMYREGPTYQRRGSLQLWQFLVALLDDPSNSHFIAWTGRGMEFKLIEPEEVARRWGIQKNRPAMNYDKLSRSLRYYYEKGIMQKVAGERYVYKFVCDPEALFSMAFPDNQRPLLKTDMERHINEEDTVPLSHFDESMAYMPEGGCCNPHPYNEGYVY
# Sequence of CRX (O43186 whole entry): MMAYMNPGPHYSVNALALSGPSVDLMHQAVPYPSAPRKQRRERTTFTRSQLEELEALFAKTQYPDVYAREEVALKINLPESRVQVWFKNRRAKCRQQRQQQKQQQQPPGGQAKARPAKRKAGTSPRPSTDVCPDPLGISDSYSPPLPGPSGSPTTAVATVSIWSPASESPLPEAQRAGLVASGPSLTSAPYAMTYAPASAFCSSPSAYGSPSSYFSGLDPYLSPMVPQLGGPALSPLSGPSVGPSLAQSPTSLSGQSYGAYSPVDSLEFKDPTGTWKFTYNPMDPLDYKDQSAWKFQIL
# Sequence of HSF1 (Q00613 whole entry): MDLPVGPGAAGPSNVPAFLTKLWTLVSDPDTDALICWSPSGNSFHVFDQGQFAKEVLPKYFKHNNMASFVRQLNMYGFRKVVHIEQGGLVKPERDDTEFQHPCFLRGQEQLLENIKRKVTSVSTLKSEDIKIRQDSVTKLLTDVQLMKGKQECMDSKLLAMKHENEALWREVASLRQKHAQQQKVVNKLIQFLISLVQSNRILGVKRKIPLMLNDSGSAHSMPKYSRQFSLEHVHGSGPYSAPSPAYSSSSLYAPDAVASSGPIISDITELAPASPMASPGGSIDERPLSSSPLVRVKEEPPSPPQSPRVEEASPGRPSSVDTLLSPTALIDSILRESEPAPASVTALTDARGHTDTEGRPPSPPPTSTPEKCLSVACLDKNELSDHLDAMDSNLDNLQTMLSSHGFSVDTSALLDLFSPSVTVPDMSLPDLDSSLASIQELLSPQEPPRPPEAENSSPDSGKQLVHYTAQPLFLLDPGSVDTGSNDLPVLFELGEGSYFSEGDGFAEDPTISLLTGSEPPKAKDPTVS
sequence,measurement,setting,value
ACTCCT,binding signal,FLI1,"1.67 fold enrichment (6-mer frequency, TF over GST control)"
same,binding signal,ELK1,"1.55 fold enrichment (6-mer frequency, TF over GST control)"
same,binding signal,GABPA,"1.45 fold enrichment (6-mer frequency, TF over GST control)"
same,binding signal,ERG,"1.45 fold enrichment (6-mer frequency, TF over GST control)"
same,binding signal,ELF1,"1.57 fold enrichment (6-mer frequency, TF over GST control)"
same,binding signal,EHF,"1.52 fold enrichment (6-mer frequency, TF over GST control)"
same,binding signal,SPI1,"1.42 fold enrichment (6-mer frequency, TF over GST control)"
same,binding signal,SPIB,"1.57 fold enrichment (6-mer frequency, TF over GST control)"
same,binding signal,ELK3,"1.5 fold enrichment (6-mer frequency, TF over GST control)"
same,binding signal,FEV,"1.47 fold enrichment (6-mer frequency, TF over GST control)"
same,binding signal,ETV5,"1.38 fold enrichment (6-mer frequency, TF over GST control)"
same,binding signal,HSF1,"1.36 fold enrichment (6-mer frequency, TF over GST control)"
same,binding signal,SPIC,"1.54 fold enrichment (6-mer frequency, TF over GST control)"
same,binding signal,ELF4,"1.59 fold enrichment (6-mer frequency, TF over GST control)"
same,binding signal,ELK4,"1.54 fold enrichment (6-mer frequency, TF over GST control)"
same,binding signal,ETV2,"1.38 fold enrichment (6-mer frequency, TF over GST control)"
same,binding signal,ELF3,"1.3 fold enrichment (6-mer frequency, TF over GST control)"
same,binding signal,CRX,"1.32 fold enrichment (6-mer frequency, TF over GST control)"
same,binding signal,ETV1,"1.41 fold enrichment (6-mer frequency, TF over GST control)"
